Experimental findings from PubChem BioAssay (NCI) are described below.

Some test systems named below: NCI-H23 lung; NCI-H226 lung; NCI-H322M lung; HOP-62 NSCLC; NCI-H460 lung; HOP-92 NSCLC; NCI-H522 lung; A549/ATCC NSCLC; 786-0 renal; COLO 205 colon; DU-145 prostate; K-562 leukemia; MALME-3M melanoma; MDA-MB-231 breast; RXF 393 renal; SF-268 CNS; SF-295 CNS; SF-539 CNS; UACC-257 melanoma; M14 melanoma.
Common to all, as to assay: NCI-60 one-dose screen, 48 h (100 = growth as untreated, 0 = no growth, -100 = all killed)
Holding throughout (details): 10 µM unless noted

SMILES strings stand for the structures. The panel holds about 83,000 compounds, 20% with a hit somewhere; the sample as a whole holds those more often.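 Plates (96-well) were seeded with cells, treated with compound at one concentration, and incubated for 48 hours before percent growth was determined.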 Unmarked numbers belong to inactive results. Active and inactive are the calls of the source. How the source made its calls: active means growth percent below 10; inactive means the rest.

Consider `CNCCCNc1nc2ccccc2c2c(=O)c3cc(F)ccc3sc12`, for which the growth with NCI-H23 lung was 70.1%; in the experiment with NCI-H226 lung it was 81.7%; in the experiment on NCI-H322M lung it was 55.9%; in the experiment with HOP-62 NSCLC, 47.9%; with NCI-H460 lung, -52.9% (active); in the experiment with HOP-92 NSCLC, 28.9%. Moreover, the growth in the experiment with NCI-H522 lung was 24.8%; in the experiment on A549/ATCC NSCLC, 37.9%; with 786-0 renal, 61.5%; in the experiment with COLO 205 colon it was -47.8% (active); in the experiment with DU-145 prostate, 2.57% (active); in the experiment with K-562 leukemia, -38.7% (active). Moreover, the growth with MALME-3M melanoma was 84.2%; in the experiment on MDA-MB-231 breast it was -53.7% (active); in the experiment on RXF 393 renal it was 45.6%; in the experiment on SF-268 CNS it was 51.5%; with SF-295 CNS, 81.5%; in the experiment on SF-539 CNS, 1.04% (active). For the same compound, the growth in the experiment on UACC-257 melanoma was 91.6%.
Consider `COc1ccc(-c2nn(C(=O)c3cc(OC)c(OC)c(OC)c3)c3cc(N)ccc23)cc1`, for which the growth was 34.1% with NCI-H23 lung; 28.9% with NCI-H226 lung; 53.4% in the experiment with NCI-H322M lung; 30.1% in the experiment on HOP-62 NSCLC; 9.14% (active) in the experiment with NCI-H460 lung; 50.1% in the experiment on HOP-92 NSCLC. Further, the growth was -12.6% (active) in the experiment with NCI-H522 lung; 18.1% in the experiment with A549/ATCC NSCLC; 6.94% (active) in the experiment with 786-0 renal; -60.3% (active) in the experiment with COLO 205 colon; 10.1% in the experiment with DU-145 prostate; 8.96% (active) with K-562 leukemia. Moreover, the growth with MALME-3M melanoma was 68.2%; in the experiment with MDA-MB-231 breast, 29.9%; in the experiment on RXF 393 renal it was 14.6%; in the experiment with SF-268 CNS, 27.4%; in the experiment on SF-295 CNS, 7.45% (active); with SF-539 CNS it was -24% (active). The growth in the experiment on UACC-257 melanoma is 86.4%; in the experiment with M14 melanoma, 24.4%.
For `NS(=O)(=O)c1ccc(-n2nc(C(=O)N/N=C\c3ccc(F)cc3)cc2-c2ccc(Br)cc2)cc1`, the growth in the experiment with NCI-H23 lung is 83.9%; in the experiment on NCI-H226 lung, 81.9%; in the experiment on NCI-H322M lung it was 94.3%; in the experiment on HOP-62 NSCLC it was 65.3%; in the experiment with NCI-H460 lung, 84.1%; with HOP-92 NSCLC, 67.8%. Besides, the growth in the experiment on NCI-H522 lung was 54.2%; in the experiment with A549/ATCC NSCLC it was 74.3%; in the experiment on 786-0 renal, 106%; in the experiment with COLO 205 colon, 83.1%; in the experiment with DU-145 prostate it was 93.4%; with K-562 leukemia, 18%. Further, the growth in the experiment with MALME-3M melanoma is 68.3%; in the experiment with MDA-MB-231 breast, 85.3%; in the experiment on RXF 393 renal, 77.8%; with SF-268 CNS, 82.2%; in the experiment with SF-295 CNS, 74.6%; with SF-539 CNS, 89.7%. In addition, the growth was 86.1% in the experiment on UACC-257 melanoma and 79.7% in the experiment with M14 melanoma.
For the compound `CC(=O)c1ccc(Nc2nc(C(C)=O)c(C)s2)cc1`, the growth is 96% in the experiment on NCI-H23 lung; 66.2% with NCI-H226 lung; 82% in the experiment on NCI-H322M lung; 95.4% in the experiment on HOP-62 NSCLC; 97.8% in the experiment on NCI-H460 lung; 102% with HOP-92 NSCLC. Moreover, the growth is 87.9% in the experiment with NCI-H522 lung; 95.5% with A549/ATCC NSCLC; 95.8% in the experiment with 786-0 renal; 109% with COLO 205 colon; 102% in the experiment with DU-145 prostate; 88.7% in the experiment with K-562 leukemia. Moreover, the growth in the experiment with MALME-3M melanoma was 105%; with MDA-MB-231 breast, 98%; in the experiment with RXF 393 renal, 101%; with SF-268 CNS, 98%; in the experiment with SF-295 CNS it was 98.6%; in the experiment with SF-539 CNS, 103%. The growth with UACC-257 melanoma was 103%.
With `O=c1ccc(N=Nc2ccccc2)ccc1Cl`, the growth was 16.4% in the experiment with NCI-H23 lung; 87.7% in the experiment with NCI-H226 lung; 103% with NCI-H322M lung; 93.9% in the experiment with HOP-62 NSCLC; 98% in the experiment with NCI-H460 lung; 114% in the experiment on HOP-92 NSCLC. For the same compound, the growth was -22.6% (active) with NCI-H522 lung; 103% with A549/ATCC NSCLC; 48.8% with 786-0 renal; 68.4% in the experiment with COLO 205 colon; 93.2% in the experiment with DU-145 prostate; 0.344% (active) in the experiment with K-562 leukemia. Further, the growth in the experiment on MALME-3M melanoma is 55%; in the experiment on MDA-MB-231 breast it was -1.83% (active); with RXF 393 renal it was 6.49% (active); in the experiment with SF-268 CNS, 92.5%; in the experiment with SF-295 CNS, 69.6%; in the experiment on SF-539 CNS, 45.8%. Further, in the experiment on UACC-257 melanoma, the growth was 74.6%.
Take `COc1ccc(OC)c(/C=C/C(=O)N/N=C/c2ccc(Cl)cc2)c1`: the growth with NCI-H23 lung is 34.8%; with NCI-H226 lung, 73.1%; with NCI-H322M lung, 41.3%; in the experiment with HOP-62 NSCLC, 37.9%; in the experiment on NCI-H460 lung it was 5.19% (active); with HOP-92 NSCLC, 77.7%. In addition, the growth in the experiment with NCI-H522 lung is -36.2% (active); in the experiment on A549/ATCC NSCLC it was 27.8%; in the experiment with 786-0 renal, 16.7%; in the experiment with COLO 205 colon, -48.9% (active); in the experiment on DU-145 prostate, 14.8%; in the experiment on K-562 leukemia, 14%. In addition, the growth in the experiment on MALME-3M melanoma was 54.1%; with MDA-MB-231 breast, 28.1%; with RXF 393 renal, -19.8% (active); in the experiment on SF-268 CNS, 33.2%; in the experiment with SF-295 CNS it was 31.8%; in the experiment with SF-539 CNS, -43.2% (active). Moreover, the values for the growth with UACC-257 melanoma and in the experiment with M14 melanoma were 53% and -34.4% (active), respectively.
For `C[C@]12CC[C@@H]3c4cc(OC(F)F)c(OS(N)(=O)=O)cc4CC[C@H]3[C@@H]1CC[C@@H]2O`, the growth is 24.5% in the experiment with NCI-H23 lung; 54.9% with NCI-H226 lung; 42.4% in the experiment with NCI-H322M lung; 38.7% with HOP-62 NSCLC; 12.1% in the experiment on NCI-H460 lung; 58.6% in the experiment with HOP-92 NSCLC. The growth in the experiment with NCI-H522 lung is 19.8%; with A549/ATCC NSCLC, 29.5%; with 786-0 renal it was 42.3%; in the experiment on COLO 205 colon, 12.4%; with DU-145 prostate it was 9.26% (active); with K-562 leukemia, 12.3%. Also, the growth was 26.4% in the experiment on MALME-3M melanoma; 43.3% with MDA-MB-231 breast; -5.44% (active) in the experiment with RXF 393 renal; 49.6% in the experiment on SF-268 CNS; 2.5% (active) with SF-295 CNS; -3.28% (active) with SF-539 CNS. Also, the growth with UACC-257 melanoma is 67.4%; in the experiment with M14 melanoma it was 5.82% (active).
Consider `c1ccc(Cc2nn3cc(-c4ccccc4)nc3s2)cc1`, for which the growth with NCI-H23 lung was 97.8%; with NCI-H226 lung it was 117%; in the experiment with NCI-H322M lung, 98.4%; in the experiment on HOP-62 NSCLC, 104%; with NCI-H460 lung, 102%; in the experiment with HOP-92 NSCLC it was 109%. Moreover, the growth is 80.1% in the experiment with NCI-H522 lung; 91.3% with A549/ATCC NSCLC; 86.3% with 786-0 renal; 118% in the experiment with COLO 205 colon; 99% in the experiment with DU-145 prostate; 93.8% with K-562 leukemia. Also, the growth in the experiment with MALME-3M melanoma was 111%; with MDA-MB-231 breast it was 109%; in the experiment on RXF 393 renal it was 129%; with SF-268 CNS, 98%; in the experiment with SF-295 CNS, 97.8%; in the experiment on SF-539 CNS it was 106%. Moreover, the growth in the experiment with UACC-257 melanoma was 108%.
